Activity calls are given as the source filed them.
Legend:
[1] = target: Albumin (Bos taurus) (UniProt P02769); assay: compounds binding labelled BSA control protein – biochemical, small-molecule microarray, Alexa647 label, 635/667 nm fluorescence, artefact control for SMM control protein annotation, profiling panel (AID 1118); details: BSA-A647 binding, fluorescence 635 nm, higher = more signal;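 further: score merges 667 nm emission intensity and signal-to-noise per printed compound spot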
[2] = probe aXIP binding to arrayed compounds – biochemical, NeuroSMM set, 635/667 nm fluorescence, primary screen (AID 1119); details: small-molecule microarray, higher = more signal, called active from +8 up or from −8 down;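 further: probe is the protein aXip251-270 applied at 1 µg/mL to compound-printed slides; binding of probe to printed compounds measured as 667 nm fluorescence plus signal to noise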
[3] = probe aNOTCH3 binding on compound microarray – biochemical, small-molecule microarray, 635/667 nm fluorescence, primary screen (AID 1120); details: higher = more signal;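 further: probe is a biotin-tagged antibody raised against NOTCH3 rather than NOTCH3 protein; score merges spot fluorescence near 667 nm with spot signal to noise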
[4] = probe aNOTCH2 binding on compound microarray – biochemical, small-molecule microarray, 635/667 nm fluorescence, primary screen (AID 1121); details: higher = more signal;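 further: score merges feature fluorescence read at 667 nm with its signal to noise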
[5] = target: Carbonic anhydrase 2 (Homo sapiens) (UniProt P00918); assay: compounds binding carbonic anhydrase 2 – biochemical, small-molecule microarray, Alexa647-labelled CAII, profiling panel (AID 1122); details: CAII-A647 binding fluorescence, higher = more signal
[6] = COS7 lysate on small-molecule microarray, probe aHis, 635 nm (AID 1123); details: COS7 cell lysate, fluorescence, higher = more signal;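 further: z-score combines 667nm fluorescence intensity with signal-to-noise per printed compound spot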
[7] = probe aLAP1 signal on lysate-treated microarray – cell lysate, small-molecule microarray, COS7 lysate, primary screen (AID 1124); details: probe aLAP1, fluorescence, higher = more signal;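 further: lysate comes from COS7 cells expressing LAP1 and is applied at 0.3 µg/mL; score merges spot fluorescence near 667 nm with signal-to-noise over triplicate slides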
[8] = test system: Sam68 (KHDRBS1); assay: compounds binding KHDRBS1 protein – biochemical, small-molecule microarray, 635 nm fluorescence, primary screen (AID 1125); details: higher = more signal;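 further: score merges 667 nm channel intensity with signal to noise over triplicate slides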
[9] = test system: Chordin-like protein 2 (CHRDL2); assay: compounds binding chordin-like 2 – biochemical, small-molecule microarray, 635 nm fluorescence, primary screen (AID 1126); details: fluorescence 635 nm, higher = more signal;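 further: printed compound slides probed with Chrdl2 protein at 4 µg/mL for 1 h at 4 C; score merges 667 nm emission intensity with signal to noise over three replicate slides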
[10] = target: Concanavalin-A (Canavalia ensiformis) (UniProt P02866); assay: compounds binding concanavalin A lectin – biochemical, small-molecule microarray, Alexa647 label, 635 nm, artefact control for SMM control protein annotation, primary screen (AID 1127); details: ConA-A647 binding fluorescence, higher = more signal;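 further: z combines 667 nm emission intensity with signal-to-noise across three replicate slides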
Sequence of Concanavalin-A (Canavalia ensiformis) (P02866 whole entry, looked up): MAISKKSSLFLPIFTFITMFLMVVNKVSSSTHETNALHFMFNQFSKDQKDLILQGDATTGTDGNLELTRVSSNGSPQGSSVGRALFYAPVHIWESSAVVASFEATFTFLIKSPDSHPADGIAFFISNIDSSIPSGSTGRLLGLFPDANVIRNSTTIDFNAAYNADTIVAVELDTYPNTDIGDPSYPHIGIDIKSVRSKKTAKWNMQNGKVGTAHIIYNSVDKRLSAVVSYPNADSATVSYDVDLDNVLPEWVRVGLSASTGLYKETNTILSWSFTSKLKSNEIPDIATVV

[11] = compounds binding Alexa647 anti-His antibody – biochemical, small-molecule microarray, 635 nm fluorescence, artefact control for SMM control protein annotation, primary screen (AID 1128); details: higher = more signal;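 further: score merges feature fluorescence with signal-to-noise for each printed compound spot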
[12] = test system: Human papillomavirus type 1a E7 protein (residues 1-88); assay: HPV1a E7 small-molecule binders, primary screen, biochemical, small-molecule microarray, residues 1-88, 635 nm (AID 1129); details: small-molecule microarray binding, fluorescence 635 nm; higher = more signal
[13] = target: Focal adhesion kinase 1 (Homo sapiens) (UniProt Q05397); assay: PTK2 protein binding on printed compound slides – biochemical, small-molecule microarray, 635/667 nm fluorescence, BSA, DTT, primary screen (AID 1130); details: 635 nm fluorescence, higher = more signal;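 further: composite of spot emission at 667 nm and signal to noise over triplicate slides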
Sequence of Focal adhesion kinase 1 (Homo sapiens) (Q05397 whole entry, looked up): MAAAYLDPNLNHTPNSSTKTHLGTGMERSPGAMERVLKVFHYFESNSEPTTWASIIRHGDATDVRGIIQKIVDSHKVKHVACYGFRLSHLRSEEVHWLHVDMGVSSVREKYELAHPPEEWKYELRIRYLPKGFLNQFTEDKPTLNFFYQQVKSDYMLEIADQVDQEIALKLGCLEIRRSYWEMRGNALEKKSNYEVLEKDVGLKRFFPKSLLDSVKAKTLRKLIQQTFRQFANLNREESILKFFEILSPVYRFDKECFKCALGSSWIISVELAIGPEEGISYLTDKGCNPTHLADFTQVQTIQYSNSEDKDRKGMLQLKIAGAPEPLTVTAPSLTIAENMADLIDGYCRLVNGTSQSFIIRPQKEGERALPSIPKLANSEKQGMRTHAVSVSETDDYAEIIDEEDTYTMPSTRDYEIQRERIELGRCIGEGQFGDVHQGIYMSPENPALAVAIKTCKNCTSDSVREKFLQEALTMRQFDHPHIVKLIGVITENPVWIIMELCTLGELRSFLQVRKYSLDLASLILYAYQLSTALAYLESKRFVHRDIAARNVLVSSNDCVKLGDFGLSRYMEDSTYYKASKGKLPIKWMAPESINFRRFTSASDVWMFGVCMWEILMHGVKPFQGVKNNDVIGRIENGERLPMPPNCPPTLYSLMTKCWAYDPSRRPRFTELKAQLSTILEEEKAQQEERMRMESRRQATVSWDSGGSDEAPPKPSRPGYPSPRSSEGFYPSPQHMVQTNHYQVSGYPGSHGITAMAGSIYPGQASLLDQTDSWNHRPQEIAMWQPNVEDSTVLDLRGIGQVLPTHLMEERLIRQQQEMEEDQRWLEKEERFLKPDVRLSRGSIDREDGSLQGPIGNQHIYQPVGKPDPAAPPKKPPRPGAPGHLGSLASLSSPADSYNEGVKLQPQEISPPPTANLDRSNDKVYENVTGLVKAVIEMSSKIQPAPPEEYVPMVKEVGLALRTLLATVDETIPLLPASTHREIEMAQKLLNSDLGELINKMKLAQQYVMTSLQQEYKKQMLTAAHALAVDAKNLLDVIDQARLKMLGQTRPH

[14] = test system: Fibrinogen (Alexa647-labelled); assay: Alexa647-fibrinogen binding to printed small molecules – biochemical, small-molecule microarray, 635/667 nm fluorescence, artefact control for SMM control-protein annotation, profiling panel (AID 1131); details: fibrinogen-A647 binding fluorescence, higher = more signal;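 further: z-score merges 667 nm fluorescence with per-spot signal-to-noise over triplicate slides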
[15] = target: Follistatin (Homo sapiens) (UniProt P19883); assay: FST protein binding to printed compounds – biochemical, small-molecule microarray, 635/667 nm fluorescence, primary screen (AID 1132); details: 635 nm fluorescence, higher = more signal
Sequence of Follistatin (Homo sapiens) (P19883 whole entry, looked up): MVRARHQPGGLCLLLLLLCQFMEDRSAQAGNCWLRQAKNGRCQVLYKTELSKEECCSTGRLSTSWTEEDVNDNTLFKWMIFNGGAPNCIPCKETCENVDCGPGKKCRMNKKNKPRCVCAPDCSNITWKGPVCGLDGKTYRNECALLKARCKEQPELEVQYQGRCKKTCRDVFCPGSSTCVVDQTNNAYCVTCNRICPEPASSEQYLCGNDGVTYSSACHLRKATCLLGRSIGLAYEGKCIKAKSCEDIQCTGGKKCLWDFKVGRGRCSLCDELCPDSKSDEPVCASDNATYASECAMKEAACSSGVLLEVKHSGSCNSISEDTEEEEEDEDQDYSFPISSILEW

[16] = target: Fibroblast growth factor 2 (Homo sapiens) (UniProt P09038); assay: basic fibroblast growth factor binding to printed compounds – biochemical, small-molecule microarray, 635/667 nm fluorescence, primary screen (AID 1133); details: FGF2, fluorescence 635/667, higher = more signal
Sequence of Fibroblast growth factor 2 (Homo sapiens) (P09038 whole entry, looked up): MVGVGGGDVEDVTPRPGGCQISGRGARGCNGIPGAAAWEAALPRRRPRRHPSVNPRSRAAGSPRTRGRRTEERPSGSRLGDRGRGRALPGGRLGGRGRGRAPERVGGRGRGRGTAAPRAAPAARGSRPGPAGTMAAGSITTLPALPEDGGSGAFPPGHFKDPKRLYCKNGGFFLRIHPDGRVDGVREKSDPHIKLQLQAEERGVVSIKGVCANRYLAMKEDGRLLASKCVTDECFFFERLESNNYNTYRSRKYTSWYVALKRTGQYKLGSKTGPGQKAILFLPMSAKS

[17] = JC-1 mitochondrial potential readout, lung cancer cells – cell-based, A549, JC-1 fluorescence, basal, 24 h, 100 nL, profiling panel (AID 1138); details: higher = more signal;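 further: A549 lung adenocarcinoma cells under basal conditions with no added stimulus; test concentration not given here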
[18] = test system: Lefty1; assay: Lefty1 protein binding to printed compounds – biochemical, small-molecule microarray, 635/667 nm fluorescence, primary screen (AID 1139); details: fluorescence 635/667, higher = more signal
[19] = test system: wheat germ agglutinin (Triticum aestivum), Alexa647-labelled; assay: Alexa647-WGA lectin binding to printed small molecules – biochemical, small-molecule microarray, 635/667 nm fluorescence, artefact control for SMM control-protein annotation, profiling panel (AID 1140); details: WGA-A647 binding, 635 nm fluorescence, higher = more signal;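 further: score merges 667 nm feature emission with signal to noise over triplicate slides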
[20] = target: Luciferin 4-monooxygenase (Photinus pyralis) (UniProt P08659); assay: inhibition of purified Photinus pyralis luciferase – biochemical, luminescence, purified enzyme, 2006 set, primary screen (AID 1141); details: purified firefly luciferase, SteadyGlo luminescence, 30 min; higher = more signal, called active from +8 up or from −8 down;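 further: cell-free assay with purified firefly luciferase at 100 ng per well in PBS; test concentration not given here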
Sequence of Luciferin 4-monooxygenase (Photinus pyralis) (P08659 whole entry, looked up): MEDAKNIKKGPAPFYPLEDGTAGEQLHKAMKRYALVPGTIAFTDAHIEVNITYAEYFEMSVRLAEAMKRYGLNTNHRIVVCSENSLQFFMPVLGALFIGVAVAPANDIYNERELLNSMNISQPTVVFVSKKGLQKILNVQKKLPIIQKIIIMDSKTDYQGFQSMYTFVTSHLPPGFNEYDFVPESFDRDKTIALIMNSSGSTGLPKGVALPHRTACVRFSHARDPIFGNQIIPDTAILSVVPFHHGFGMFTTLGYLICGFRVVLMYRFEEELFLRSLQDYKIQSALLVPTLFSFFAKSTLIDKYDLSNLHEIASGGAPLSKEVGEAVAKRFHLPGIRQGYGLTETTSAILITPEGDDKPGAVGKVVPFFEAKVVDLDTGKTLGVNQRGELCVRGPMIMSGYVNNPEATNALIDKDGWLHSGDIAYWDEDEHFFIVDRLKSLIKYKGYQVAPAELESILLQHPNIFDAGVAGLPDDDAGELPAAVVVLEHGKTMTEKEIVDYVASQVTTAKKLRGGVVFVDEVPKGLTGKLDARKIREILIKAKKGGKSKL

Sequence of Albumin (Bos taurus) (P02769 whole entry, looked up): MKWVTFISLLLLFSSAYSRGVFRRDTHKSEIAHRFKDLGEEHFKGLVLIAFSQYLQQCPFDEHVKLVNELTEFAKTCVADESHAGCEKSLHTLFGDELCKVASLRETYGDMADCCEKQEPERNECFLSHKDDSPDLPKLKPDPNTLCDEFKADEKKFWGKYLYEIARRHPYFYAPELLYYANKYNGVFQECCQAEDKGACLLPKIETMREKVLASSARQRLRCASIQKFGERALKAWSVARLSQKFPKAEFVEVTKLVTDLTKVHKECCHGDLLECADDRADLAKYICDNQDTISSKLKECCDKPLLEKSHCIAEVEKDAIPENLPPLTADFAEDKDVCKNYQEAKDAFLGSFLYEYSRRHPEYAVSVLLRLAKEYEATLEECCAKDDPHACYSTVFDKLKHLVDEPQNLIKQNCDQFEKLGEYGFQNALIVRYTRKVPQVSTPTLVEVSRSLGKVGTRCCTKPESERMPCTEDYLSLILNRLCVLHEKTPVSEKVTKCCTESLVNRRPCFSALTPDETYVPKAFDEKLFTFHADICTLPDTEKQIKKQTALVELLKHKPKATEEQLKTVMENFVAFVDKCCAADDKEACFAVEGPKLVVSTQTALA

Row | SMILES | composite z-score [1] | composite Z-score [2] | composite z-score [3] | composite z-score [4] | composite z-score [5] | composite z-score [6] | composite z-score [7] | composite z-score [8] | composite z-score [9] | composite z-score [10] | composite z-score [11] | composite z-score [12] | composite z-score [13] | composite z-score [14] | composite z-score [15] | composite z-score [16] | z-score [17] | composite z-score [18] | composite z-score [19] | z-score [20]
1 | CCOC(=O)C1=CC[C@@H](c2ccc(OC)cc2)N(S(=O)(=O)c2ccc(C)cc2)[C@H]1CC | 0.894 | -0.0608 (inactive) | 0.164 | 0.0684 | 0.579 | 1.85 | 0.133 | 1.33 | -0.483 | 1.07 | 1.17 | 1.22 | 0.493 | 0.993 | 0.995 | 0.873 | 2.69 | 0.689 | 0.902 | 1.24 (inactive)
2 | CC(C)NC(=O)[C@@H]1c2ccccc2C(=O)N(Cc2ccccc2C(F)(F)F)[C@H]1c1ccc(CO)cc1 | -0.273 | -0.483 (inactive) | -0.0144 | -0.0901 | 0.726 | 0.725 | 0.647 | -0.0631 | -0.585 | -0.329 | -0.403 | -0.358 | -0.156 | -0.55 | 0.471 | 0.232 | -0.18 | -1.5 | 0.145 | 0.681 (inactive)
3 | COC(=O)[C@@]1(Cc2ccccc2)[C@H]2c3cc(C(=O)N4CCCC4)n(Cc4ccc(OC)c(OC)c4)c3C[C@H]2CN1C(=O)c1ccccc1 | 0.909 | 0.651 (inactive) | 1.11 | 0.204 | 0.853 | 3.22 | 0.382 | 1.04 | -1.05 | 0.827 | 0.682 | 1.27 | 0.916 | 1.03 | 0.528 | -0.502 | 1.99 | -0.115 | 0.863 | 2.75 (inactive)
4 | CN1C(=O)C2C(C1=O)C1C=C(c3ccc(CO)cc3)C2C(C2CC2)N1C (stereo not given) | 0.876 | 0.111 (inactive) | -0.0947 | -0.0859 | 0.431 | -0.415 | -0.0324 | 0.164 | 0.0323 | 0.0875 | 0.958 | -0.164 | -0.324 | -0.578 | -0.17 | -0.124 | -0.808 | -0.617 | -0.0515 | 0.279 (inactive)
5 | COc1ccc([Si](C)(C)[C@H]2[C@H](CCO)O[C@@]3(C(=O)N(Cc4ccc(NC(=O)[C@H](C)O)cc4)c4ccccc43)[C@@H]2C)cc1 | 0.494 | 0.515 (inactive) | 0.0643 | -0.164 | 0.488 | 1.9 | 0.0861 | 1.32 | 0.101 | 0.897 | 1.4 | 1.23 | 0.382 | 0.68 | 0.728 | 0.634 | -1.45 | 0.568 | 0.355 | -0.234 (inactive)

From PubChem BioAssay
